# In PMC5540273 (PLoS ONE, 2017):
# Columns and labels:
# Settings in all cases: concentration: 1 μM, replicates: in singlicate; n = 1
# PRKCQ = tested on: PRKCQ
# PRKD1 = tested on: PRKD1
# PRKD2 = tested on: PRKD2
# PRKD3 = tested on: PRKD3
# PRKG1 = tested on: PRKG1
# PRKG2 = tested on: PRKG2
# PRKR = tested on: T1, PRKR
# T1 construct: gene EIF2AK2
# PRKX = tested on: PRKX
# PRP4 = tested on: PRP4
# PYK2 = tested on: T2, PYK2
# T2 construct: gene PTK2B
# QSK = tested on: QSK
# RAF1 = tested on: RAF1
# RET = tested on: RET
# RIOK1 = tested on: RIOK1
# RIOK2 = tested on: RIOK2
# RIOK3 = tested on: RIOK3
# RIPK1 = tested on: RIPK1
# RIPK2 = tested on: RIPK2
# RIPK4 = tested on: RIPK4
# RIPK5 = tested on: RIPK5
# 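Also: KINOMEscan kinase panel screen.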
SMILES,%Inh (PRKCQ) [%],%Inh (PRKD1) [%],%Inh (PRKD2) [%],%Inh (PRKD3) [%],%Inh (PRKG1) [%],%Inh (PRKG2) [%],%Inh (PRKR) [%],%Inh (PRKX) [%],%Inh (PRP4) [%],%Inh (PYK2) [%],%Inh (QSK) [%],%Inh (RAF1) [%],%Inh (RET) [%],%Inh (RIOK1) [%],%Inh (RIOK2) [%],%Inh (RIOK3) [%],%Inh (RIPK1) [%],%Inh (RIPK2) [%],%Inh (RIPK4) [%],%Inh (RIPK5) [%]
Cc1cccc(-c2nc(Nc3ccncc3)c3ccccc3n2)n1 [GW855857],0,86,99,69,7,0,2,0,17,4,0,39,9,0,0,35,4,71,0,0
COC(=O)c1c(-c2ccccc2)c2cc(OC)ccc2c(=O)n1Cc1ccccc1,15,0,16,0,0,2,4,4,7,6,23,85,17,0,0,0,0,0,4,24
Cc1ccccc1-n1cnc2c(N)ncnc21 [SKF-97510],0,0,0,4,0,0,0,0,0,0,0,0,17,0,0,0,10,0,0,0
Cc1c(Cn2ccn3c(=O)cc(N4CCOCC4)nc23)cccc1C(F)(F)F [GSK2289044],3,6,19,0,0,9,4,25,0,0,3,5,8,3,34,5,9,10,0,0
Nc1nc(-c2nccs2)c(-c2ccnc3ccccc23)s1 [GW693542],39,42,14,12,8,0,0,10,20,16,0,15,37,24,6,38,0,14,5,0
O=c1cc(N2CCOCC2)nc2n(Cc3cccc(Cl)c3Cl)ccn12 [GSK2286295],14,0,20,0,0,0,0,0,0,0,1,7,1,42,56,19,0,6,6,0
Clc1cc(Cl)cc(Nc2ccnc(Nc3cc(Cl)cc(Cl)c3)n2)c1 [GSK175726],0,0,12,0,0,12,14,10,6,19,0,17,10,34,91.7,35,0,41,10,6
COc1ccc2nc(-c3cccc(C)n3)nc(Nc3ccncc3)c2c1 [GSK204919],44,92.4,98.8,100,8,0,0,7,8,9,0,6,18,24,0,16,0,33,5,0
CS(=O)(=O)c1ccc(-c2nc3n(c2-c2ccncc2)CCC3)cc1 [SKF-105942],0,3,0,0,0,5,0,2,11,0,0,16,0,0,0,0,0,0,100,2
Nc1ncnc2[nH]c(-c3ccccc3)nc12 [AH5015],0,0,0,9,6,0,0,0,30,0,0,42,0,0,4,0,16,6,17,8
Cn1ccc2ncnc(Oc3ccc(NC(=O)Nc4ccccc4)cc3)c21,13,0,2,0,7,31,0,0,0,0,0,0,17,19,12,29,5,26,0,0
Cc1cc(-c2ccc3c(c2)CC[C@@H](N[C@@H](C)c2ccccc2)C3)cnc1N.Cl [GW412617],36,18,21,0,9,0,0,12,0,12,0,19,0,44,85,32,50,15,13,7
CC(=O)Nc1nc2cnc(Nc3cc(NC(=O)c4cccc(CCC#N)c4)ccc3C)nc2s1,9,0,2,12,15,10,8,13,1,0,0,88,51,0,17,10,0,0,0,5
Cc1cccc(-c2nc(Nc3cccc(C(N)=O)c3)c3ccccc3n2)n1 [GW876019],0,64,66,87,0,0,6,0,11,6,0,17,0,50,0,26,19,0,0,0
C[C@@H]1CCCCN1c1cc(-c2ccc3c(N)n[nH]c3c2)nc(N)n1 [GSK2258759],0,0,3,0,0,14,21,15,1,0,0,3,6,47,1,19,0,11,20,0
COc1cc2ncn(-c3cc(OCC4CCCO4)c(C(N)=O)s3)c2cc1OC (stereo not drawn) [GSK204607],0,0,0,0,0,0,13,10,4,0,0,0,0,77,0,94.5,5,7,0,0
COc1ccccc1CNC(=O)c1cc(C(=O)c2ccccc2C)c[nH]1 [GSK364507],0,9,1,5,1,2,0,7,23,7,8,25,14,30,0,1,0,9,19,0
CCn1c(-c2cccnc2O)nc2cnccc21 [SB-736715],0,0,0,0,0,0,0,0,0,0,0,0,5,6,0,0,0,0,21,0
COc1ccccc1-c1ccc2c(NC(=O)C3CC3)n[nH]c2n1 [SB-711239],9,0,11,30,27,22,7,25,53,0,16,38,11,20,9,0,10,33,0,0
O=C(Nc1n[nH]c2nc(-c3nccs3)c(Br)cc12)C1CCCC1 [SB-742609],4,0,0,0,2,0,5,0,13,9,0,25,0,2,0,0,0,4,21,1
COc1cc2ncnc(Nc3ccc4nc(-c5ccccc5)[nH]c4c3)c2cc1OC.Cl [GW282450],11,0,5,7,0,13,13,5,10,7,0,10,33,51,11,25,18,27,1,0
